Experimental data published in PubChem BioAssay.
Activity calls are given as the source filed them. Unless noted, no stated cut-off is given here; in the data, active means nuclear beta-catenin stimulation mostly above about 4.2% (no sharp cut-off); inactive means mostly below about 10%.

Experiments:
[1] = stimulators of nuclear beta-catenin in C2C12, primary screen, imaging, WNT3A-conditioned medium, mouse C2C12, NPC library (AID 1117326); details: stronger effect = higher value; further: reference of the scale not given here
[2] = stimulators of insulin release from INS-1E, primary screen, cell-based, 5 mM glucose, NPC library (AID 1117329;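 active means compound raises insulin release from rat beta cells at 5 mM glucose, no numeric limit stated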; further: reference of the scale not given here); details: rat INS-1E insulin secretion, at 10 µM, stronger effect = higher value
[3] = growth inhibition of GSK3B-pretreated HCT116 cells – cell-based, CellTiter-Glo, 0.2 to 20 µM (AID 1117336;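 active means compounds lowering colon cancer cell viability after pretreatment blocking the GSK3B kinase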); details: HCT116 viability after GSK3B inhibitor, at 20 µM, stronger effect = higher value
[4] = inhibition of endothelial tube formation, primary screen, imaging, VEGF stimulated, CD31 staining, tube area, NPC library (AID 1117340;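 active means compound that reduces growth-factor-driven endothelial tube area in a mixed cell culture, no cutoff stated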); details: VEGF-stimulated ADSC/ECFC co-culture, at 10 µM, stronger effect = higher value
[5] = glucagon-like peptide 1 release enhancers, primary assay, NCI-H716 cell line, NPC library (AID 1117341;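 active means compound raises GLP1 secretion from the human gut endocrine cells, with no numeric limit stated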; further: reference of the scale not given here); details: NCI-H716 cells, at 10 µM, stronger effect = higher value
[6] = HCT116 colon cancer cell growth inhibition, primary screen, CellTiter-Glo luminescence, NPC library (AID 1117342;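 active means compounds that lower survival of HCT116 colon cancer cells in the luminescence readout, no numeric limit stated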); details: at 20 µM (top of the series)
[7] = CellTiter-Glo luminescent readout of SW480 viability loss, NPC library primary (AID 1117343;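 active means compounds that lower viability of the colon cancer cells in the luminescence readout, with no numeric limit stated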); details: CellTiter-Glo luminescence; at 20 µM (top of the series)
[8] = decreased DLD-1 cellular survival, CellTiter-Glo luminescent readout, NPC compound collection, primary HTS (AID 1117346;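 active means compounds that lower survival of DLD-1 colon cancer cells in the luminescence readout, no cutoff given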); details: DLD-1 viability, CellTiter-Glo luminescence; at 20 µM (top of the series)

CNC(=O)Oc1cccc2ccccc12
active: tube area decrease [4] 41.9% | viability decrease (inhibition) [7] 114%
inactive: nuclear beta-catenin stimulation ([1]; at 10 µM) 7.6% | insulin secretion stimulation [2] 1.3% | viability decrease [3] 0.5% | GLP1 secretion stimulation [5] -5.4% | inhibition of viability [6] 5% | viability decrease (inhibition) [8] 16.3%
0.4%: nuclear beta-catenin stimulation ([1]; stimulation, at 2 µM)

CNC(=O)NC(O)C(Cl)(Cl)Cl (stereo not drawn)
-0.2%: nuclear beta-catenin stimulation ([1]; stimulation, at 2 µM)
inactive: nuclear beta-catenin stimulation ([1]; at 10 µM) -0.4% | insulin secretion stimulation [2] -1% | viability decrease [3] -2.1% | tube area decrease [4] -28.9% | GLP1 secretion stimulation [5] 3.1% | inhibition of viability [6] -4.4% | viability decrease (inhibition) [7] 19.7% | viability decrease (inhibition) [8] -1.55%

O=C(O)c1cc(Oc2ccc(C(F)(F)F)cc2Cl)ccc1[N+](=O)[O-]
inactive: nuclear beta-catenin stimulation ([1]; at 10 µM) 1.4% | insulin secretion stimulation [2] 4.1% | viability decrease [3] -10.9% | tube area decrease [4] 0.3% | GLP1 secretion stimulation [5] 3.1% | inhibition of viability [6] 9.4% | viability decrease (inhibition) [7] -9.4% | viability decrease (inhibition) [8] -3.5%
0.5%: nuclear beta-catenin stimulation ([1]; stimulation, at 2 µM)

CC(Cc1ccccc1)NCc1ccccc1Cl (stereo not drawn)
0%: nuclear beta-catenin stimulation ([1]; stimulation, at 2 µM)
active: viability decrease (inhibition) [7] 51.1%
inactive: nuclear beta-catenin stimulation ([1]; at 10 µM) 0.1% | insulin secretion stimulation [2] 10.2% | viability decrease [3] 26.5% | tube area decrease [4] -19.5% | GLP1 secretion stimulation [5] 2.3% | inhibition of viability [6] 21.9% | viability decrease (inhibition) [8] 22.6%

CCOC(=O)C(c1c(O)c2ccccc2oc1=O)c1c(O)c2ccccc2oc1=O
inactive: nuclear beta-catenin stimulation ([1]; at 10 µM) -0.3% | insulin secretion stimulation [2] -0.8% | viability decrease [3] 13% | tube area decrease [4] -8.4% | GLP1 secretion stimulation [5] -0.8% | inhibition of viability [6] 5.5% | viability decrease (inhibition) [7] -18.7% | viability decrease (inhibition) [8] 3.4%
-0.6%: nuclear beta-catenin stimulation ([1]; stimulation, at 2 µM)

CC(C)NC(C)C
inactive: nuclear beta-catenin stimulation ([1]; at 10 µM) 14.9% | insulin secretion stimulation [2] 4.3% | viability decrease [3] -0.3% | tube area decrease [4] -6.3% | GLP1 secretion stimulation [5] -0.1% | inhibition of viability [6] 1.1% | viability decrease (inhibition) [7] 2.1% | viability decrease (inhibition) [8] 0.4%
5.2%: nuclear beta-catenin stimulation ([1]; stimulation, at 2 µM)

CCOC(=O)NC(C)(C)Cc1ccc(Cl)cc1
active: tube area decrease [4] 65.4% | inhibition of viability [6] 61.4%
inactive: nuclear beta-catenin stimulation ([1]; at 10 µM) 7.3% | insulin secretion stimulation [2] 2.1% | viability decrease [3] 13.6% | GLP1 secretion stimulation [5] -1.8% | viability decrease (inhibition) [7] 31.1% | viability decrease (inhibition) [8] 3.85%
-2.9%: nuclear beta-catenin stimulation ([1]; stimulation, at 2 µM)

C[C@]12C[C@@H]3S[C@H]3C[C@@H]1CC[C@H]1[C@H]3CC[C@@H](O)[C@@]3(C)CC[C@@H]12
inactive: nuclear beta-catenin stimulation ([1]; at 10 µM) -1% | insulin secretion stimulation [2] 2.4% | viability decrease [3] -16.6% | tube area decrease [4] 10.4% | GLP1 secretion stimulation [5] -4.2% | inhibition of viability [6] 18.8% | viability decrease (inhibition) [7] 17.2% | viability decrease (inhibition) [8] -13.3%
-0.5%: nuclear beta-catenin stimulation ([1]; stimulation, at 2 µM)

C[C@]12CCC(=O)C=C1C=C[C@@H]1[C@H]2CC[C@@]2(C)[C@@H]1CC[C@@]2(O)CCC(=O)O
inactive: nuclear beta-catenin stimulation ([1]; at 10 µM) -1.1% | insulin secretion stimulation [2] -2.4% | viability decrease [3] -15.4% | tube area decrease [4] 2% | GLP1 secretion stimulation [5] 0.9% | inhibition of viability [6] 3.7% | viability decrease (inhibition) [7] -2% | viability decrease (inhibition) [8] -7.2%
0%: nuclear beta-catenin stimulation ([1]; stimulation, at 2 µM)

O=C(O)c1ccc(=O)[nH]c1
inactive: nuclear beta-catenin stimulation ([1]; at 10 µM) 0.4% | insulin secretion stimulation [2] 2.6% | viability decrease [3] 3.2% | tube area decrease [4] -2.4% | GLP1 secretion stimulation [5] -0.3% | inhibition of viability [6] 7.7% | viability decrease (inhibition) [7] -13.1% | viability decrease (inhibition) [8] -3.9%
0.8%: nuclear beta-catenin stimulation ([1]; stimulation, at 2 µM)

O=C(N[C@H]1N=C(c2ccccc2F)c2cccc3c2N(CC3)C1=O)c1cc2ccccc2[nH]1
1.4%: nuclear beta-catenin stimulation ([1]; stimulation, at 2 µM)
inactive: nuclear beta-catenin stimulation ([1]; at 10 µM) 1.3% | insulin secretion stimulation [2] 3.5% | viability decrease [3] 44.4% | tube area decrease [4] 8.5% | GLP1 secretion stimulation [5] 1.8% | viability decrease (inhibition) [8] 29.7%
active: inhibition of viability [6] 54.9% | viability decrease (inhibition) [7] 56.9%

CCN(CC)CCOC(=O)C(C)(c1ccccc1)c1ccccc1
inactive: nuclear beta-catenin stimulation ([1]; at 10 µM) 1.1% | viability decrease [3] 36.8% | tube area decrease [4] 0.6% | GLP1 secretion stimulation [5] 8.1% | inhibition of viability [6] 49.8% | viability decrease (inhibition) [7] 22.2% | viability decrease (inhibition) [8] 17.9%
active: insulin secretion stimulation [2] 27.8%
0.8%: nuclear beta-catenin stimulation ([1]; stimulation, at 2 µM)

Cc1ccc2c(c1)C1CN(C)CCC1N2 (stereo not drawn)
0.7%: nuclear beta-catenin stimulation ([1]; stimulation, at 2 µM)
inactive: nuclear beta-catenin stimulation ([1]; at 10 µM) -0.3% | insulin secretion stimulation [2] -0.9% | viability decrease [3] 1.05% | tube area decrease [4] -17.5% | GLP1 secretion stimulation [5] 6.1% | inhibition of viability [6] 5.2% | viability decrease (inhibition) [7] 22.4% | viability decrease (inhibition) [8] 0.7%

Clc1ccccc1N1CCNCC1
active: tube area decrease [4] -12%
inactive: nuclear beta-catenin stimulation ([1]; at 10 µM) 0.1% | insulin secretion stimulation [2] 5.2% | viability decrease [3] 4.1% | GLP1 secretion stimulation [5] 3.6% | inhibition of viability [6] 48.4% | viability decrease (inhibition) [7] 19% | viability decrease (inhibition) [8] 2%
-2.2%: nuclear beta-catenin stimulation ([1]; stimulation, at 2 µM)

Oc1ccc(Cl)cc1Cc1ccccc1
active: GLP1 secretion stimulation [5] 38% | viability decrease (inhibition) [7] 118% | viability decrease (inhibition) [8] 85.4%
inactive: nuclear beta-catenin stimulation ([1]; at 10 µM) 0.2% | insulin secretion stimulation [2] 0.7% | viability decrease [3] 38.4% | tube area decrease [4] 4.6% | inhibition of viability [6] -2.2%
0.1%: nuclear beta-catenin stimulation ([1]; stimulation, at 2 µM)

CCCOC(=O)c1cncn1C(C)c1ccccc1 (stereo not drawn)
inactive: nuclear beta-catenin stimulation ([1]; at 10 µM) 3.6% | insulin secretion stimulation [2] 4.8% | viability decrease [3] -12.2% | tube area decrease [4] -7.5% | GLP1 secretion stimulation [5] 1.9% | inhibition of viability [6] 11% | viability decrease (inhibition) [7] -24.3% | viability decrease (inhibition) [8] 18.7%
0.7%: nuclear beta-catenin stimulation ([1]; stimulation, at 2 µM)

C[C@]12Cc3nonc3C[C@@H]1CC[C@@H]1[C@@H]2CC[C@@]2(C)[C@H]1CC[C@]2(C)O
0.4%: nuclear beta-catenin stimulation ([1]; stimulation, at 2 µM)
inactive: nuclear beta-catenin stimulation ([1]; at 10 µM) 2.5% | insulin secretion stimulation [2] -2.4% | viability decrease [3] 38.9% | tube area decrease [4] 1.9% | GLP1 secretion stimulation [5] 3.3% | inhibition of viability [6] 1.5%
active: viability decrease (inhibition) [7] 118% | viability decrease (inhibition) [8] 61%
